Akt phos inh: blocks phosphorylation of Akt; Neuro2A IGF-stimulated pAkt S473 HTRF, 20 min; stronger effect = lower value; activity change, % for hits at 50 µM; 360,000 tested, 0.32% active; in the data active = activity change below about -80%; inconclusive = mostly about -51% to -80%; note: % is set by controls: 0 for no effect and ±100 for the full control effect
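Neuro2A cells (4,500/well, DMEM with 0.5% FBS) were treated with compound at a single 50 µM final concentration, stimulated with 6 nM IGF for 20 min at 37 °C, and lysed. Phospho-Akt Ser473 was read by HTRF as 665/615 ratio ×10^4.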
Mm-Cpn inhibitor: inhibitors of Methanococcus maripaludis chaperonin TRiC (MmCpn) | 330,000 tested, 0.031% active | AID 504842 | Potency, µM (series often up to 76.9 µM), for the others: top-dose activity, negative = inhibition, actives largely listed as inhibitors | purified Mm-Cpn ATPase, ADP Transcreener TR-FRET; note: potency is the fitted concentration of half-maximal effect; % is set by controls: 0 for no effect and ±100 for the full control effect; nearly all actives have a fitted effect of over 80% in size
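Reaction buffer contained 30 mM Tris pH 7.4, 100 mM KCl, 5 mM MgCl2 and 1 mM DTT. Mm-CPN (25 nM final) hydrolysed 10 uM ATP over 30 min at 37°C; ADP was read by HTRF.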
CCT modulator: modulators of cytosolic chaperonin (CCT/TRiC) activity. 360,000 tested, 0.3% active. activity change, % (concentration not given with the values), hits read low. purified chaperonin ATPase assay, HTRF ADP detection, 30 min. AID 651819; in the data active = activity change below about -30%; note: % is set by controls: 0 for no effect and ±100 for the full control effect
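ATPase activity: ADP formed was measured by HTRF Transcreener (665/615 nm ratio) after 30 min at 37 deg C with 10 uM ATP. Compounds screened at one 76 uM concentration against 40 or 20 nM TRiC in Tris pH 7.4/KCl/MgCl2/DTT buffer.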
MBNL1-CUG inh: inhibitors of human MBNL1 binding to CUG repeat RNA; Q9NR56; 280,000 tested, 0.036% active; TR-FRET MBNL1-His/biotin-(CUG)12 binding, 665/545 ratio; Potency, µM (doses to about 57.5 µM), for the others: at the top dose activity change, negative = inhibition, most hits filed as inhibitors; active = well fitted inhibition curve with a large enough effect in the signal ratio, with a control signal flat, not every such curve was filed as active; inconclusive = small, poorly fitted or top-dose-only effect, or effect the other way, or a change in a side signal; inactive = no such curve, though single readings can be large or run the other way; the % refers to the signal ratio; note: potency is the fitted concentration of half-maximal effect; % is set by controls: 0 for no effect and ±100 for the full control effect
Target sequence (Q9NR56 whole entry, looked up): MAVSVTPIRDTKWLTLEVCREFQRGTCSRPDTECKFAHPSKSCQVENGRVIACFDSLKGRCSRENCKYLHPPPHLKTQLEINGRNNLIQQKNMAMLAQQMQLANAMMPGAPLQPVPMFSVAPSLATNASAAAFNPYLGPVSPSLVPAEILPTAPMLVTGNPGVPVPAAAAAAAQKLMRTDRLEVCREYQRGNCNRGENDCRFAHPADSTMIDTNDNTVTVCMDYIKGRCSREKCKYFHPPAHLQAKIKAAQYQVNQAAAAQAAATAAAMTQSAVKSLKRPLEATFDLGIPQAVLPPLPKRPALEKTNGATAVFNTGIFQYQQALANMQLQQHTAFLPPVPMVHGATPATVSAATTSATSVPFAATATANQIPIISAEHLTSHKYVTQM
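His-tagged MBNL1 binding to biotinylated (CUG)12 RNA was measured by TR-FRET using terbium anti-His antibody (0.055 ng/ul final) and streptavidin-XL665 (5 nM final). Compounds were titrated 92 nM to 58 uM; 60 min at room temperature.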
Epigenetic reg: derepresses silenced GFP reporter in murine cells; murine LDR cells, GFP reporter derepression, 30 h; Potency, µM (top dose mostly 53.9 µM), without a hit: at the top dose GFP activation, actives largely listed as activators; 280,000 tested, 0.2% active; note: potency is the fitted concentration of half-maximal effect; % of control where 0% means no effect; nearly all actives have a fitted effect of over 60% in size
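Murine LDR cells carrying a silenced, genomically integrated CMV-driven GFP reporter were exposed to compound for 30 hours at 37 C. After PBS washes, GFP-positive cells (20–120 um objects) were counted by laser-scanning microplate cytometry.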
uPA generation: cell surface uPA generation inhibition; cell surface uPA generation assay, qHTS; Potency, µM (titrated, usually from 38.3 µM), inactives show at the highest dose activity change, negative = inhibition, usual class: inhibitors; 330,000 tested, 0.31% active; active = well fitted inhibition curve with a large enough effect; inconclusive = small, poorly fitted or top-dose-only effect; inactive = no such curve, though single readings can be large or run the other way; tested in mouse RAW 264.7 cells; note: potency is the fitted concentration of half-maximal effect; % is set by controls: 0 for no effect and ±100 for the full control effect; nearly all actives have a fitted effect of over 55% in size
Active calls of the source: *; i = inactive; ? = inconclusive; · = no result given. Most compounds without a hit are left out; they make up all but 0.97% or so of the library. Unless noted, calls come from the whole dose curve; as a rule, active = well fitted curve in the direction sought with a large enough effect; inconclusive = small, poorly fitted or top-dose-only effect, or another doubt; inactive = no such curve, though single readings can be large; an effect the other way counts as inactive or inconclusive.

SMILES	Akt phos inh	Mm-Cpn inhibitor	CCT modulator	MBNL1-CUG inh	Epigenetic reg	uPA generation
COc1ccc(-n2sc3ccc(F)cc3c2=O)cc1	i	-7%	-1	·	·	10µM*
COc1ccc(CNC(=O)c2ccc(NC(=O)C3CCCO3)cc2)cc1 (stereo not given)	-105%*	1%	-1	4%	3%	4%
COc1cccc(CNc2cc(CSc3ccc(Cl)cc3)nc(C)n2)c1	i	1%	-1	-2%	1%	6%
O=C(COC(=O)Cn1cnc2ccccc21)Nc1ccc(Br)cc1	i	·	1	·	·	·
COCCNC(=O)C(c1cccs1)N(C(=O)Cn1nnc2ccccc21)c1cccc(C)c1 (stereo not given)	i	?	-2	1%	1%	2%
CCO[C@@H]1OC(C(=O)NCc2nc3ccccc3[nH]2)=C[C@H](C2CC2)[C@H]1CCCO	i	·	1	2%	-2%	4.5µM*
c1ccc2c(c1)ccc1ccccc12	i	1%	-2	·	·	-6%
Cc1ccc(-n2nc3c(=O)n(CC(=O)NCCc4ccc(Cl)cc4)nc(C)c3c2C)cc1	i	0%	0	-3%	·	-16%
CCC(=O)Nc1cc(SCCO)cc([N+](=O)[O-])c1	-88%*	-1%	1	?	-1%	5%
COc1ccc(S(N)(=O)=O)cc1C(=O)OCCCC(=O)c1ccccc1	i	1%	-1	·	·	2%
CC(C)C[C@@H](CC(=O)N[C@H](CC(=O)N[C@@H]1CCCC[C@H]1C(=O)N[C@H](CC(=O)N[C@@H](CCC(=O)O)CC(=O)O)CC(C)C)C(C)C)NC(=O)[C@@H]1CCCC[C@H]1N	·	·	·	·	0%	·
O=C(NCc1ccccc1)NC1CC2CCC(C1)N2Cc1ccco1 (stereo not given)	i	0%	1	7%	-1%	3%
Cc1ccc(SC(=O)c2c([N+](=O)[O-])c(C)nn2C)cc1	i	3%	1	4%	22µM*	6%
O=C(Nc1cccc(NC(=O)c2cc([N+](=O)[O-])ccc2Cl)n1)c1cc([N+](=O)[O-])ccc1Cl	i	·	0	·	·	8.9µM*
O=C(CSc1c2c(nc3cc(Cl)ccc13)CCCC2)NCCCN1CCOCC1	i	-10%	1	45%	-2%	?
COc1ccc(CNC(=O)CSc2ncc3c(n2)-c2cc(Cl)ccc2N(Cc2ccccc2)S3(=O)=O)cc1OC	·	·	·	·	22µM*	·
Cn1c(=O)c([N+](=O)[O-])c(NCc2ccccc2)c2ccccc21	i	-5%	-56*	-2%	0%	0%
Cc1nc(NC(=O)CSc2nnnn2C)sc1C	i	1%	-2	-8%	-1%	1%
O=C(Nc1ccc2c(c1)OCO2)N1CCN(C/C=C/c2ccccc2)CC1	-83%*	-5%	-2	11%	0%	-4%
O=C(Nc1nc(-c2ccc(S(=O)(=O)N3CCCCCC3)cc2)cs1)c1ccccc1	i	35µM*	3	353%	0%	2%
Cc1cc(C)n(C(=O)c2c([N+](=O)[O-])c(C)nn2C)n1	i	-5%	-2	?	1%	5%
COc1ccc(C2NC(C(=O)O)CS2)cc1COCC(F)(F)F (stereo not given)	i	2%	0	-2%	-3%	·
O=S(=O)(c1ccc(OCC2CO2)cc1)c1ccc(OCC2CO2)cc1 (stereo not given)	i	2%	-1	-14%	4%	5.6µM*
CCOC(=O)C1=C(C(=O)OCC)c2ccc(OC)c(OC)c2C1	i	·	1	·	·	-3%
O=C(C1CC1)N1CCc2cc(Br)cc(S(=O)(=O)N3CCCCCC3)c21	i	1%	-1	0%	1%	2%
CN1C(=O)C(CC(=O)N2CCN(C(c3ccccc3)c3ccccc3)CC2)N(C)C1=O (stereo not given)	-115%*	0%	-3	?	0%	-5%
COc1ccc(N(C(=O)C(C)C)S(=O)(=O)c2ccc3ccccc3c2)cc1	i	-1%	2	4%	·	1.8µM*
COc1ccc(-c2cc(C(F)F)n3ncc(C(=O)N4CCN(C(=O)c5ccco5)CC4)c3n2)cc1	i	0%	-1	?	-1%	10µM*

Source: PubChem BioAssay (National Center for Advancing Translational Sciences (NCATS))
